For orientation: residual activity means the signal under treatment as a percentage of the control signal.

This is an account of results in ChEMBL document CHEMBL2218924, “A broad activity screen in support of a chemogenomic map for kinase signalling research and drug discovery” (Biochem J, 2013).

The target in test [1] is T1, Casein kinase II (Homo sapiens) (UniProt P67870+P68400+P19784). The conditions noted are these: at 1 µM.
The target in test [2] is T1, Casein kinase II (Homo sapiens). The note with it: at 10 µM.
Test [3] deals with Casein kinase II subunit alpha' (Homo sapiens) (UniProt P19784). The note with it: at 1 µM.
Casein kinase II subunit alpha' (Homo sapiens), sequence (P19784 whole entry, looked up): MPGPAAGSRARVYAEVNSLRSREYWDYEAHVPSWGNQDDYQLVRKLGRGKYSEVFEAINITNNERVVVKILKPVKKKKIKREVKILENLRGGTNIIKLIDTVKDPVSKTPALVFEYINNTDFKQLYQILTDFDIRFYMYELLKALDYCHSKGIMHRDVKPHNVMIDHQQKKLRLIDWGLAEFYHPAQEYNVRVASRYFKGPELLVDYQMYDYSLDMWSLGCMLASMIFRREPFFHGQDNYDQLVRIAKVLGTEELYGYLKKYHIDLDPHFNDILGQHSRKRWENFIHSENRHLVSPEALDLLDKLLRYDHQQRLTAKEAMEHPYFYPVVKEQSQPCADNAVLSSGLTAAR
Test [4] shares this target. The note with it: at 10 µM.
Test [5] addresses Dual specificity protein kinase CLK2 (Homo sapiens) (UniProt P49760). The note with it: at 1 µM.
The target is the same in test [6]. The note with it: at 10 µM.
Test [7] deals with Dual specificity protein kinase CLK3 (Homo sapiens) (UniProt P49761). The conditions noted are these: at 1 µM.
Dual specificity protein kinase CLK3 (Homo sapiens), sequence (P49761 whole entry, looked up): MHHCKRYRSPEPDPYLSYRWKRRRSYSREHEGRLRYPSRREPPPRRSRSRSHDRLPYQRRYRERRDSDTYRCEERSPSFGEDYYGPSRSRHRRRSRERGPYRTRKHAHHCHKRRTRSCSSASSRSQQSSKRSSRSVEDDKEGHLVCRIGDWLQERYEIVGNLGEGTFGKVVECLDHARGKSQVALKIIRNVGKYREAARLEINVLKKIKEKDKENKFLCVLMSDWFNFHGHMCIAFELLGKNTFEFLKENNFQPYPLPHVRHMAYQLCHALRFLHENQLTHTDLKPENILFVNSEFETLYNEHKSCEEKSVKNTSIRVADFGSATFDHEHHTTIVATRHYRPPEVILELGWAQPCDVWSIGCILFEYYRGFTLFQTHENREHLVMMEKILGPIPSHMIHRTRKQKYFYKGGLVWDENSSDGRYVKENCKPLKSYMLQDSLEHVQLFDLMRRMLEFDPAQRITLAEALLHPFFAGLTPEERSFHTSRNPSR
The target is the same in test [8]. The note with it: at 10 µM.
For test [9], the target named is Tyrosine-protein kinase CSK (Homo sapiens) (UniProt P41240). The note with it: at 10 µM.
Tyrosine-protein kinase CSK (Homo sapiens), sequence (P41240 2-450 limits assumed): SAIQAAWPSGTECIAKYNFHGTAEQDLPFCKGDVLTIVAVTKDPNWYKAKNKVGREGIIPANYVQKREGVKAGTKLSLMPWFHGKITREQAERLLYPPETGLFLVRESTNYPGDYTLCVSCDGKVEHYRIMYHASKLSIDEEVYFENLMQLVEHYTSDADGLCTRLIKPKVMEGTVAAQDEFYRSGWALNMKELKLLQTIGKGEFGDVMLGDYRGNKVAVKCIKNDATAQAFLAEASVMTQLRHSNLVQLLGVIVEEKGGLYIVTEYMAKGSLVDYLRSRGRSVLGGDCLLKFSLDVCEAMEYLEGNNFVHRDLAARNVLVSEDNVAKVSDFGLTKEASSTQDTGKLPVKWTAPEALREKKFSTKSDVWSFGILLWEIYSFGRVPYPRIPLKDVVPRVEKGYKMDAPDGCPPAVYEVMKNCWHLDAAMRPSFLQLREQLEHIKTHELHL
Test [10] deals with Calcium/calmodulin-dependent protein kinase type 1 (Homo sapiens) (UniProt Q14012). The note with it: at 1 µM.
Calcium/calmodulin-dependent protein kinase type 1 (Homo sapiens), sequence (Q14012 whole entry, looked up): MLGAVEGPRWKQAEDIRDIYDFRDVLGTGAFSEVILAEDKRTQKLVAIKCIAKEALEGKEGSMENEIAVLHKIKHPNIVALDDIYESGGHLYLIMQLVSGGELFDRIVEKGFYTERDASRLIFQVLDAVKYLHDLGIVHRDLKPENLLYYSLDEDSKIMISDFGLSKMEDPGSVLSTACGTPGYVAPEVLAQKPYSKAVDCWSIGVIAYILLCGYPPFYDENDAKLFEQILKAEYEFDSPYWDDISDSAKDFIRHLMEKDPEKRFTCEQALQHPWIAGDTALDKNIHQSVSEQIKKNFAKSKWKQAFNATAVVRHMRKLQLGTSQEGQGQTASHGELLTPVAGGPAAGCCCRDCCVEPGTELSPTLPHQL
Test [11] shares this target. The note with it: at 10 µM.
Test [12] has as its target Calcium/calmodulin-dependent protein kinase type II subunit beta (Homo sapiens) (UniProt Q13554). The note with it: at 1 µM.
Test [13] shares this target. The conditions noted are these: at 10 µM.
In test [14] the target is Calcium/calmodulin-dependent protein kinase type II subunit gamma (Homo sapiens) (UniProt Q13555). The note with it: at 1 µM.
Calcium/calmodulin-dependent protein kinase type II subunit gamma (Homo sapiens), sequence (Q13555 whole entry): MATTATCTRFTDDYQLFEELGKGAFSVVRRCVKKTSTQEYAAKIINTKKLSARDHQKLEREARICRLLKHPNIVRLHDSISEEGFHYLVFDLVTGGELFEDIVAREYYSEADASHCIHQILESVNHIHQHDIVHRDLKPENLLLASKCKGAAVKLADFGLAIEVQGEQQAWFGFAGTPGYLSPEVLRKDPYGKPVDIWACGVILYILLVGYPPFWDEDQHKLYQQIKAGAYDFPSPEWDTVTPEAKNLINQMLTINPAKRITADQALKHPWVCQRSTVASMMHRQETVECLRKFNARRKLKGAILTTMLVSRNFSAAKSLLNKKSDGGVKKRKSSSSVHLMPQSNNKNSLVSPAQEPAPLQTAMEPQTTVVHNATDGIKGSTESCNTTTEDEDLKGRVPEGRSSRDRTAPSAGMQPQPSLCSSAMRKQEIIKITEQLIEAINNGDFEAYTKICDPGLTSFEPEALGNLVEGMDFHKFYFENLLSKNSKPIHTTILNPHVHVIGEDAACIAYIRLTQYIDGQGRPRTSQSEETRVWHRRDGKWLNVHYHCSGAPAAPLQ
The target is the same in test [15]. The note with it: at 10 µM.
In test [16] the target is Calcium/calmodulin-dependent protein kinase type II subunit delta (Homo sapiens) (UniProt Q13557). The note with it: at 1 µM.
Calcium/calmodulin-dependent protein kinase type II subunit delta (Homo sapiens), sequence (Q13557 whole entry): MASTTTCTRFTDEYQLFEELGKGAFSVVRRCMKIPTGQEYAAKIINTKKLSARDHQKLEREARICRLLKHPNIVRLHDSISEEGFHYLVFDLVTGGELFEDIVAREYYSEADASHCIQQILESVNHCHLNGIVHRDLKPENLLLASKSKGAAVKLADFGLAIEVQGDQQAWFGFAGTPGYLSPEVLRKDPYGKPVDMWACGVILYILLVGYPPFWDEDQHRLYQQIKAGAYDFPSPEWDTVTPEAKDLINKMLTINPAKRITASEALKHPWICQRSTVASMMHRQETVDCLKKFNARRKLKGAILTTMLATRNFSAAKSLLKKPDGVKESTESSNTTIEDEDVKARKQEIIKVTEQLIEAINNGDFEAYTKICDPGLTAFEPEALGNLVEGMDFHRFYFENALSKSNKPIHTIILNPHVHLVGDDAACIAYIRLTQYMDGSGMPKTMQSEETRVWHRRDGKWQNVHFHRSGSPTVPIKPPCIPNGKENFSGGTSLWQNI
Test [17] shares this target. The note with it: at 10 µM.
Test [18] addresses Tyrosine-protein kinase CSK (Homo sapiens) (UniProt P41240). The note with it: at 1 µM.
The target of test [19] is T2, Calcium/calmodulin-dependent protein kinase type IV (Homo sapiens) (UniProt Q16566).
T2 sequence (whole entry): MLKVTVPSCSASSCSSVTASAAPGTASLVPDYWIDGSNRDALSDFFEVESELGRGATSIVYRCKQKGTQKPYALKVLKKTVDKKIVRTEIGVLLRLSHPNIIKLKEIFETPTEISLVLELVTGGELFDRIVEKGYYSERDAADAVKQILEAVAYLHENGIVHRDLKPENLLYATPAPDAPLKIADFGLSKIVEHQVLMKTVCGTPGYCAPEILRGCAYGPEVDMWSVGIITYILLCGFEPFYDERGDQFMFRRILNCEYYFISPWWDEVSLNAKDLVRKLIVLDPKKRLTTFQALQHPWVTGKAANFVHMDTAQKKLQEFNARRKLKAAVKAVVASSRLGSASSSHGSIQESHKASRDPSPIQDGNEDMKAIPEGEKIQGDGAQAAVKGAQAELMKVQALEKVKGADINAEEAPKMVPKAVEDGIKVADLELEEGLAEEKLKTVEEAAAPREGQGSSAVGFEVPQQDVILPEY
The conditions noted are these: at 1 µM.

Test [20] deals with T2, Calcium/calmodulin-dependent protein kinase type IV (Homo sapiens). The note with it: at 10 µM.

T1 sequence (P19784 whole entry, looked up): as the sequence (P19784 whole entry, looked up) above
T1 sequence (P67870 whole entry, looked up): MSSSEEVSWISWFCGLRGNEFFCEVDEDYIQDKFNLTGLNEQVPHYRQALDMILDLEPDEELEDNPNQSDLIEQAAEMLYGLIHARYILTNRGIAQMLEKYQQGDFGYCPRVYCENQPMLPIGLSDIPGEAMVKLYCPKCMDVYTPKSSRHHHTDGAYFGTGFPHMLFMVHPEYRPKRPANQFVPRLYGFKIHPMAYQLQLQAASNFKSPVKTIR
T1 sequence (P68400 whole entry, looked up): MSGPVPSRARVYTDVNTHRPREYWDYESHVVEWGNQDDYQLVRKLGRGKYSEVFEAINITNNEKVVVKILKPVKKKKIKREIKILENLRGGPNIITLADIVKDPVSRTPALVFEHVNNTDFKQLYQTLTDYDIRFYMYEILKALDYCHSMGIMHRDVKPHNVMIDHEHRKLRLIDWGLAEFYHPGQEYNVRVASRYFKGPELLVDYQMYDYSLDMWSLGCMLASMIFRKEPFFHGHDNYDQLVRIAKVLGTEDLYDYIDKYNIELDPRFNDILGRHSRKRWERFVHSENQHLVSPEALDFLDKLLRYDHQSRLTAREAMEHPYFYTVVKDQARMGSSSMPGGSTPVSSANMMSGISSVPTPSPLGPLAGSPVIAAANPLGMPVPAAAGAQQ
Calcium/calmodulin-dependent protein kinase type II subunit beta (Homo sapiens), sequence (Q13554 whole entry): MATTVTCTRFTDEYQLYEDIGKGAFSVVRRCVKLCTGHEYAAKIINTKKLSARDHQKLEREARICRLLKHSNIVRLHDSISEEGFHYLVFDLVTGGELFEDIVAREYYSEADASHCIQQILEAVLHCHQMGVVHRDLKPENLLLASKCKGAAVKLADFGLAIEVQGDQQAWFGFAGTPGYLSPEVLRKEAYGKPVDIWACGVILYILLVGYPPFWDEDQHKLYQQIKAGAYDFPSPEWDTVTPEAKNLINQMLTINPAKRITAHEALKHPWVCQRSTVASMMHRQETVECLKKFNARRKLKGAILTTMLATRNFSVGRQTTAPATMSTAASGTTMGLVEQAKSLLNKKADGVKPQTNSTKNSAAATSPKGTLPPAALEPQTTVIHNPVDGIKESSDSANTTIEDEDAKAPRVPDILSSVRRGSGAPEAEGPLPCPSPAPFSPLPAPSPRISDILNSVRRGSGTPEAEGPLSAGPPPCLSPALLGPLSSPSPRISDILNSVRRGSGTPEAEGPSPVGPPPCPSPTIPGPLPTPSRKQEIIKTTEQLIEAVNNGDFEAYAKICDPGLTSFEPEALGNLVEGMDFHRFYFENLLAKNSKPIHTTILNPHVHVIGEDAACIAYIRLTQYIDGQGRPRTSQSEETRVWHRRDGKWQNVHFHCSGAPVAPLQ
Dual specificity protein kinase CLK2 (Homo sapiens), sequence (P49760 whole entry, looked up): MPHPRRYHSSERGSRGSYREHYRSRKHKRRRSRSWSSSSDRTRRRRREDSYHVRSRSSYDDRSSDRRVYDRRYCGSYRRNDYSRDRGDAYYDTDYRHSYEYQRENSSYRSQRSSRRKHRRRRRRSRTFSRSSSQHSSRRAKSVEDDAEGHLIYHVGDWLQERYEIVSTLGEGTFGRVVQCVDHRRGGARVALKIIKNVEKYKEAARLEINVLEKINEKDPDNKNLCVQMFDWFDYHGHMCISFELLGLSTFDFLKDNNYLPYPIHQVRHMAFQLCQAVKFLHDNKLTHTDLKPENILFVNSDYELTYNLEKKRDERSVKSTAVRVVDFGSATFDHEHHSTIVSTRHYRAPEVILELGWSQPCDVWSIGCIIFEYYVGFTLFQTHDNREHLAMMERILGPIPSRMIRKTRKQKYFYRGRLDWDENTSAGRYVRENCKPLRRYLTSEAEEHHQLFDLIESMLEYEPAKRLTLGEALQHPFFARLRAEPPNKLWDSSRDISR

In the case of `O=C1NC(=O)C(c2cn(CCCO)c3ncccc23)=C1c1cnccn1`, the residual activity in test [1] came out at 76%; in test [2], 66%; in [3], 57%; in [4], 52%; in test [5], 52%; in test [6], 36%. For the same molecule, the residual activity in [7] is 74%; in test [8], 78%; in test [9] it was 97%; in test [10], 93%; in test [11], 97%; in [12], 75%. The residual activity in [13] amounted to 70%; in [14], 88%; in [15], 74%; in [16], 80%; in test [17], 64%.

Consider `NC(=O)c1cccc(-c2cc(Nc3ccc(OC(F)(F)F)cc3)ncn2)c1`, for which the residual activity amounted to 99% in test [1], 97% in test [2] and 97% in test [7].

With `O=c1cc(N2CCOCC2)oc2c(-c3ccccc3)cccc12`, the residual activity in test [1] amounted to 54%; in test [2], 12%; in test [4] it was 42%; in [11], 55%; in test [13] it was 79%.

As for `O=C(CCCc1ccc(-c2ccccc2F)cc1)Nc1ccc(O)cc1`, the residual activity came out at 92% in [1]; 97% in test [2]; 106% in test [3]; 102% in [4]; 92% in test [7]; 89% in test [8]. Also, the residual activity in test [18] was found to be 104%; in test [9], 107%; in test [10], 92%; in [11], 73%; in test [12] it was 100%; in [13], 89%. For the same molecule, the residual activity in test [14] was 106%; in [15], 75%; in test [16] it was 109%; in test [17], 78%; in test [19], 104%.

For the molecule `COc1cc2nccc(Oc3ccc(NC(=S)NC(=O)c4ccccc4C)cc3)c2cc1OC`, the residual activity is 83% in test [1]; 100% in [2]; 91% in test [4]; 66% in [7]; 46% in test [8]; 96% in [18]. Moreover, the residual activity in test [9] was determined as 69%; in test [11], 75%; in [12], 79%; in [13] it was 66%; in test [17] it was 85%; in test [19], 121%. For the same molecule, the residual activity in test [20] was found to be 84%.

In the case of `Oc1cccc(-c2nc(N3CCOCC3)c3oc4ncccc4c3n2)c1`, the residual activity in [1] stood at 89%; in test [2] it was 124%; in [3], 140%; in [4] it was 79%; in test [5] it was 118%; in [6], 89%. The residual activity in test [7] is 79%; in test [8], 30%; in [13], 90%; in test [14] it was 98%; in [15], 66%; in [20], 75%.

Turning to `O=C1NC(=O)C(c2cn(CCCn3ccnc3)c3ccccc23)=C1Nc1ccccc1`, the residual activity was 8% in [5]; 2% in [6]; 55% in test [7]; 36% in test [8]; 107% in test [18]; 78% in test [9]. The residual activity in test [10] turned out to be 106%; in test [11], 53%; in test [12] it was 77%; in [13], 45%; in test [16], 77%; in [17], 23%. In addition, the figures for the residual activity in test [19] and in test [20] were 106% and 74%, respectively.

Take `O=C(Nc1nc2ccccc2n1CCN1CCOCC1)c1cccc([N+](=O)[O-])c1`: the residual activity worked out at 86% in test [1]; 26% in test [5]; 24% in [6]; 55% in [7]; 56% in test [8]; 103% in test [18]. Besides, the residual activity in [9] was 105%; in test [12], 83%; in [13] it was 83%; in test [15], 76%; in test [16], 103%; in test [17] it was 85%. The residual activity in test [19] was 115%; in test [20] it was 53%.

As for `COc1ccc(Cl)cc1NC(=O)Nc1cc(C)nc2ccccc12`, the figures for the residual activity in test [1], in test [12] and in [13] were 94%, 88% and 72%, respectively.

In the case of `CCOc1nc(NC(=O)Cc2cc(OC)ccc2OC)cc(N)c1C#N`, in test [11], the residual activity stood at 78%.

For `O=S(=O)(c1cccc2cnccc12)N1CCCNCC1`, the residual activity in test [8] is 81%.

Turning to `Nc1ncnc2[nH]nc(Nc3ccc(F)cc3)c12`, the residual activity in test [1] was determined as 104%; in test [3] it was 104%; in [4], 73%; in test [5] it was 109%; in [6], 68%; in test [18], 90%. Also, the residual activity in test [9] turned out to be 65%; in [10], 91%; in test [11], 72%; in test [12] it was 67%; in [13] it was 20%; in test [15], 30%. In addition, the residual activity in [16] stood at 77%; in [17] it was 26%; in [19], 100%; in test [20], 104%.

With `c1ccc(-c2cnc(Nc3ccc(OCCN4CCCC4)cc3)s2)cc1`, the residual activity in [3] was 127%; in test [4], 81%; in test [6], 30%; in [10] it was 101%; in test [11] it was 41%; in test [12] it was 48%. Also, the residual activity in test [13] is 7%; in test [14] it was 19%; in [15], -1%; in [16] it was 22%; in [17], 4%.

For the molecule `CC(C)N(CCC(=O)c1ccc2ccccc2c1)Cc1ccccc1`, the residual activity in test [7] is 74%; in test [10], 100%; in test [11], 80%; in [12] it was 88%; in [13], 84%.

With `Cn1c2ccccc2c2c3c(c4c5ccccc5n(CCC#N)c4c21)CNC3=O`, the residual activity came to 103% in test [2]; 129% in test [3]; 96% in test [4]; 1% in test [8]; 107% in test [18]; 102% in test [9]. Besides, the residual activity is 80% in test [10]; 32% in test [11]; 11% in [12]; 10% in [13]; 2% in test [14]; -5% in test [15]. For the same molecule, the residual activity in [16] is 1%; in test [17] it was 1%; in test [19], 100%; in test [20], 58%.

Take `O=c1c(-c2ccc(F)cc2)c(-c2ccncc2)[nH]n1-c1ccc(Cl)cc1`: the values for the residual activity in [5], in test [6] and in [8] were 122%, 101% and 81%, respectively.

As to `Cc1cc(C)c(/C=C2\C(=O)Nc3ccccc32)[nH]1`, the residual activity in test [5] is 49%; in test [6], 37%; in test [7], 80%; in [8] it was 11%; in test [14], 32%; in [15] it was -1%. In addition, the residual activity stood at 38% in test [16], 9% in test [17], 104% in [19] and 60% in [20].

Regarding `COc1ccc2c(c1)c(C1=C(c3c[nH]c4ccccc34)C(=O)NC1=O)cn2CCCN(C)C`, the residual activity in [2] was determined as 111%; in test [5], 14%; in test [6], 2%; in test [7], 59%; in test [8] it was 45%; in test [10], 96%. Also, the residual activity was found to be 45% in [11]; 80% in [12]; 28% in [13]; 62% in [14]; 10% in test [15]; 42% in test [16]. Also, the results for the residual activity in test [17], in [19] and in test [20] were 8%, 105% and 61%, respectively.

Consider `NCCNc1ncc(C(N)=O)c(Nc2cccc(C(F)(F)F)c2)n1`, for which the residual activity in [7] was 82%; in test [8], 63%; in test [10], 20%; in [11], -5%; in test [12], 73%; in [13] it was 23%. Moreover, the residual activity in test [14] amounted to 55%; in test [15], 3%; in test [16], 51%; in test [17], 9%; in test [19], 114%; in test [20], 72%.

On to `COc1ccc(CNC(=O)Nc2ncc([N+](=O)[O-])s2)cc1`, for which the residual activity in test [5] amounted to 102%; in test [6], 105%; in test [18] it was 81%; in test [9] it was 74%; in [11] it was 72%.
